PubChem BioAssay AID652105 (National Center for Advancing Translational Sciences (NCATS), 2013)
Out of some 330,000 compounds screened, about 4,100 (1.2%) were called active. Roughly 2% stayed inconclusive and do not appear here. The full list was thinned out, with actives kept by preference. A number with no mark means an inactive call. The calls were made as follows: active = max response of -50% or lower; inconclusive = between -30% and -50%; inactive = -30% or higher.

Biological target: Phosphatidylinositol 5-phosphate 4-kinase type-2 alpha (Homo sapiens) (UniProt P48426)
Test: qHTS for Inhibitors of phosphatidylinositol 5-phosphate 4-kinase (PI5P4K); also: value at the top dose of about 77 µM
Conditions: PI5P4Kalpha enzyme, ADP-Glo luminescence, 60 min; hits give low values
Text: In addition to finding PI5P, we discovered the type II phosphatidylinositol 5-phosphate 4-kinase (PI5P4K) family (alpha, beta, gamma isoforms) that catalyze the conversion of PI5P to PI(4,5)P2. Alternatively, PI(4,5)P2 can also be synthesized through phosphatidylinositol-4-phosphate (PI4P) by the type I phosphatidylinositol 4-phosphate 5-kinases (PI4P5K). These PI5P4K enzymes therefore represent one way by which cells can regulate endogenous PI5P levels and play important roles in insulin signaling and in stress responses.
This proposal aims to identify and optimize specific modulators of human PI5P4K, phosphatidylinositol-5-phosphate 4-kinase (Type II PIPK), a family of kinases that regulate AKT signaling and tumor cell growth. In this project we aim to identify inhibitors of human PI5P4K using a quantitative high-throughput screening approach against the MLSMR containing ~400,000 small molecules.
NIH Chemical Genomics Center [NCGC]
NIH Molecular Libraries Probe Centers Network [MLPCN]
Assay Submitter (PI): Atsuo Sasaki, Beth Israel Deaconess Medical Center
2 microL of PI5P4Kalpha/substrate buffer (columns 1-2, 5-48) are dispensed into Greiner white solid bottom 1536-well assay plates; column 3 receives only PI5P4Kalpha buffer as 0x substrate controls; column 4 receives only substrate buffer as 0x PI5P4Kalpha controls. Final assay buffer consists of 0.038 M HEPES pH 7.4, 0.28 mM EGTA, 0.1% CHAPS, and 5% DMSO (final concentration). Compounds are then transferred via Kalypsys pin tool equipped with 1536-pin array (10 nL slotted pins, V&P Scientific, San Diego, CA). Following addition of compound, 1 microL of ATP (5 microM final concentration, all columns) is added to initiate the reaction. ATP is diluted in an assay buffer consisting of 0.02 M HEPES pH 7.4, 60 mM MgCl2, 15 microM ATP, and 0.1% CHAPS. The plates are then incubated at room temperature for 60 minutes. ADP-Glo reagent 1 is added (2 microL) and plates incubated for 45 minutes, before ADP-Glo reagent 2 (4 microL) is added and plates incubated for 30 minutes. They are then transferred to a ViewLux high-throughput CCD imager (PerkinElmer) wherein single end-point measurements of luminescence are acquired using a clear filter.
% is scaled to controls: 0 for no effect and ±100 for the full control effect.

Phosphatidylinositol 5-phosphate 4-kinase type-2 alpha (Homo sapiens), sequence (P48426 whole entry, looked up): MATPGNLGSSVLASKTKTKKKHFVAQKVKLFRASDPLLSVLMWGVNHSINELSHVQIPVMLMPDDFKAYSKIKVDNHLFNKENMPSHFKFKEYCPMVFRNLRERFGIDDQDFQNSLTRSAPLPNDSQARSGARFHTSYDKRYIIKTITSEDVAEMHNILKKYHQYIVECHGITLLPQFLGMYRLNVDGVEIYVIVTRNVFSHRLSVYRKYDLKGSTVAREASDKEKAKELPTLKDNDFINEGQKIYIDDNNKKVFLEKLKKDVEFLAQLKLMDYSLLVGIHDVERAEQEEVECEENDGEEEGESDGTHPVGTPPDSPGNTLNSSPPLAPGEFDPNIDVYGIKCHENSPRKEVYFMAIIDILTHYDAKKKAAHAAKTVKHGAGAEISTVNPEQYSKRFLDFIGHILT

SMILES | max response
CCOC(=O)c1cccc(C2=C(CNC(=O)c3ccncc3)[C@H]3CC[C@@H](C2)N3Cc2ccccc2)c1 | -3.84%
O=C(CN1CCCC1=O)NCCc1ccccc1 | 1.78%
COc1ccc(C2C=C(C)Oc3c2c(=O)oc2ccccc32)cc1OC (stereo not given) | 1.36%
COc1cc(C(=O)N2Cc3ccc(Br)cc3-n3nncc3C2)cc(OC)c1OC | -0.882%
O=c1[nH]c(=O)n(Cc2ccccc2)c(O)c1/C=N/Nc1c(F)c(F)c(F)c(F)c1F | 4.31%
CC/C(=N\NC(=O)c1ccccc1O)c1c(O)n(Cc2ccccc2)c(=O)[nH]c1=O | -90.3% (active)
c1cc2c(c(NC3=NCCCS3)c1)CCCC2 | -10.3%
COc1cccc(N2C(=O)NC(=O)/C(=C\c3ccc([N+](=O)[O-])s3)C2=O)c1 | -64.2% (active)
Cc1ccccc1N1C(=O)NC(=O)/C(=C\c2cc(C)n(C)c2C)C1=O | 0.241%
Cc1c(C(=O)O)cccc1-n1c(C)cc(/C=C2\C(=O)NC(=O)N(c3ccc4c(c3)OCO4)C2=O)c1C | -18.8%
COc1ccc(-n2nnnc2C(c2cccc3ccccc23)N2CCC(n3c(=O)[nH]c4ccccc43)CC2)cc1 (stereo not given) | 0.885%
O=c1c2ccccc2[nH]c(=S)n1-c1cccc(Cl)c1 | -8.39%
CCn1cc(CN2CCCC(C(=O)c3cccc(C(F)(F)F)c3)C2)cn1 (stereo not given) | 5.27%
O=C1NC(=O)C(Cc2ccccc2)C(=O)N1 | -28.7%
O=C1NC(=O)C(C/C=C/c2ccccc2)C(=O)N1 | -78.1% (active)
COC(=O)C[C@H]1CC[C@H]2NC[C@@H](O)COC[C@@H]2O1 | -5.22%
CSCCC(c1nnnn1C(C)(C)C)N1CCC(n2c(=O)[nH]c3ccccc32)CC1 (stereo not given) | 8.06%
O=C1NC(=O)N(CCc2ccc(F)cc2)C(=O)/C1=C/C=C/c1ccccc1 | -26.8%
O=C(NCC1=C(c2ccc3ccccc3c2)C[C@@H]2CC[C@H]1N2Cc1ccco1)c1cccs1 | -1.39%
O=C(O)CCn1cc(C=C2C(=O)NC(=S)NC2=O)c(-c2cccc(Br)c2)n1 | -58.5% (active)
O=C1NC(=O)N(Cc2ccco2)C(=O)/C1=C\c1ccc(-c2ccc(F)cc2)o1 | -73.5% (active)
O=C(NC1CCCCC1)N1Cc2cc(N3CCCCC3)ccc2-n2nncc2C1 | -0.829%
O=C1NCN(c2ccccc2)C12CCN(C(c1cccs1)c1nnnn1C1CCCCC1)CC2 (stereo not given) | -2.62%
CC(=O)NCC1=C(c2ccc3ccccc3c2)C[C@@H]2CC[C@H]1N2Cc1ccco1 | -10.1%
Cc1ncoc1C(=O)NCC1=C(c2cccc3ccccc23)C[C@@H]2CC[C@H]1N2Cc1ccco1 | 7.08%
O=P(OC1=CCCCC1)(c1ccccc1)c1ccccc1 | 1.07%
COc1cccc(C(c2nnnn2-c2ccc3c(c2)OCCO3)N2CCC3(CC2)C(=O)NCN3c2ccccc2)c1OC (stereo not given) | -0.4%
O=C1CC(=O)N(Cc2ccccc2)C(=O)N1CCCCCCN1C(=O)CC(=O)N(Cc2ccccc2)C1=O | -68.4% (active)

SMILES | max response
COc1ccc(N2C(=O)/C(=C/c3ccco3)C(=O)NC2=S)cc1 | -103% (active)
S=C(NCCc1ccccc1)N1Cc2cc(N3CCOCC3)ccc2-n2nncc2C1 | -1.37%
COc1cccc(N2C(=O)NC(=O)/C(=C\c3cn(C)c4ccccc34)C2=O)c1 | 5.95%
COC(=O)CN(CCCl)P1(=O)OCCCN1CCCl (stereo not given) | -2.26%
O=C1NC(=O)N(Cc2ccco2)C(=O)/C1=C\c1cccn1CCOc1ccccc1 | -24.2%
CCC(=NCCCO)c1c(O)n(-c2ccc(OC)cc2)c(=O)[nH]c1=O | 0.144%
CC(C)CN1Cc2cc(N3CCCCC3)ccc2-n2nncc2C1 | -0.0123%
COc1ccc(NC(=O)N2Cc3ccccc3-n3nncc3C2)cc1 | -4.3%
CCC(=NCCc1ccccc1)c1c(O)n(C2CCCCC2)c(=O)[nH]c1=O | -4.68%
CCCCC(=O)N/N=C/c1c(O)n(-c2ccccc2)c(=O)[nH]c1=O | -1.14%
O=c1c2ccccc2nc(CBr)n1-c1ccc(Cl)cc1 | -9.65%
Cc1cccc(N2C(=O)NC(=O)/C(=C\c3cnn(-c4ccccc4)c3)C2=O)c1 | -69.1% (active)
C=CCN1C(=O)NC(=O)/C(=C/c2ccc(OCC(=O)Nc3ccc(C)cc3)cc2)C1=O | -72.6% (active)
COC(=O)C1=C(c2ccc(OCc3ccccc3)cc2)C[C@@H]2CC[C@H]1N2C(=O)NCc1cccc(F)c1 | 0.749%
O=c1[nH]c2ccccc2n1C1CCN(C(c2ccnc3ccccc23)c2nnnn2Cc2ccccc2)CC1 (stereo not given) | -3.14%
O=C(N/N=C/c1c(O)n(Cc2ccccc2)c(=O)[nH]c1=O)c1ccccc1 | -53.6% (active)
CCOC(=O)CNC(=O)N1Cc2cc(N3CCCCC3)ccc2-n2nncc2C1 | 7.51%
CCC(=O)c1ccc(OCC(=O)N2CCN(CC(=O)Nc3ccc(C)cc3)CC2)cc1 | 1.24%
C=CCN(CC=C)C(=O)Nc1ccc(OCC)cc1 | -4.12%
CCOC(=O)[C@]12Cc3cc(OC)ccc3[C@H]1N(C(C)C)C(=O)c1ccccc12 | 1.48%
O=C1NC(=O)N(c2ccccc2)C(=O)/C1=C/c1ccc([N+](=O)[O-])s1 | -72.2% (active)
c1ccc(N2Cc3ccccc3-n3nncc3C2)nc1 | -2.17%
COC(=O)C1=C(c2ccc(OCc3ccccc3)cc2)C[C@@H]2CC[C@H]1N2C(=O)NCc1ccc(Cl)cc1 | 5.92%
O=c1[nH]c2ccccc2n1C1CCN(C(c2ccccc2)c2nnnn2Cc2ccccc2)CC1 (stereo not given) | -4.66%
COc1ccc2c(c1)NP(=S)(c1ccccc1)N2 (stereo not given) | -27.5%
CCOC(=O)[C@]12Cc3ccccc3[C@H]1N(C1CCCCC1)C(=O)c1cc(OC)ccc12 | -1.4%
CC(=CCOc1ccc2ccc(=O)oc2c1)C1=CC(=O)C(C)(C)O1 | 4.71%
